# hgDAF-12 ag: hgDAF-12 agonism, primary luciferase screen | hit rate 1.8% among 370,000 | HEK293 GAL4-hgDAF12 UAS-luciferase reporter, agonist luminescence; normalized to butyrate control | activation, % at 6.8 µM;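 active = activation above a cutoff set at the mean of all screened compounds plus 3 SD, cut at about 10% in these data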;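 note: 0% = DMSO wells and 100% = sodium butyrate wells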
# DAX1 inh-1: NR0B1 (DAX1) inhibition; P51843; HEK293 Gal4-DAX1 luciferase reporter, luminescence; inhibition, % at 6.75 µM; hit rate 0.99% among 340,000;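 active = inhibition above the mean over all tested compounds plus 3 SD, cut at about 4.2% in these data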;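 note: 0% = DAX1-transfected cells with DMSO and 100% = empty-vector control cells with DMSO; inhibition shows as a rise in luminescence from relieved DAX1 repression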
# DAX1 inh-2: blocks DAX1 repression of SF-1 activated StAR promoter. HEK293T StAR-luciferase reporter, SF-1/DAX-1 repression relief. inhibition, % at 6.8 µM. hit rate 1.1% among 370,000. AID 652010;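 active = inhibition above the mean over all tested compounds plus 3 SD, cut at about 3.6% in these data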;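 note: 0% = DAX-1 cells with DMSO and 100% = cells lacking DAX-1 with DMSO; higher inhibition means more luminescence from relief of DAX-1 repression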
# hcDAF-12 act: activators of H. contortus DAF-12 nuclear receptor. hit rate 1.4% among 370,000. HEK293 hcDAF-12 lit1-tk-luc reporter, luminescence; 0% DMSO, 100% Δ7-dafachronic acid. activation, % at 6.8 µM;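 active = activation above the mean of all tested compounds plus 3 SD, cut at about 5.5% in these data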;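 note: 100% = response to 3 µM Δ7-dafachronic acid high control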
# ssDAF-12 act: activators of S. stercoralis DAF-12 nuclear receptor; hit rate 1% among 370,000; activation, % at 6.8 µM; HEK293 ssDAF-12/GRIP1 lit1-tk-luc reporter, luminescence; % of 3 µM dafachronic acid response;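 active = activation above the mean over all tested compounds plus 3 SD, cut at about 0.9% in these data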;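 note: 0% = DMSO-only wells and 100% = 3 µM delta7-dafachronic acid wells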
# DAX1 conf: NR0B1 (human) inhibition, confirmation; shares compounds with DAX1 inh-2; HEK293T StAR-promoter luciferase reporter, SF-1/DAX-1 repression; inhibition, % at 6.8 µM; hit rate 87% among 2,400; AID 652134;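 active = inhibition above the average of every tested compound plus 3 SD, cut at about 3.8% in these data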;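 note: 0% = DAX-1 cells with DMSO and 100% = no DAX-1 control cells with DMSO; active compounds raise luminescence by relieving repression of the StAR reporter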
# Target sequence (P51843 whole entry, looked up): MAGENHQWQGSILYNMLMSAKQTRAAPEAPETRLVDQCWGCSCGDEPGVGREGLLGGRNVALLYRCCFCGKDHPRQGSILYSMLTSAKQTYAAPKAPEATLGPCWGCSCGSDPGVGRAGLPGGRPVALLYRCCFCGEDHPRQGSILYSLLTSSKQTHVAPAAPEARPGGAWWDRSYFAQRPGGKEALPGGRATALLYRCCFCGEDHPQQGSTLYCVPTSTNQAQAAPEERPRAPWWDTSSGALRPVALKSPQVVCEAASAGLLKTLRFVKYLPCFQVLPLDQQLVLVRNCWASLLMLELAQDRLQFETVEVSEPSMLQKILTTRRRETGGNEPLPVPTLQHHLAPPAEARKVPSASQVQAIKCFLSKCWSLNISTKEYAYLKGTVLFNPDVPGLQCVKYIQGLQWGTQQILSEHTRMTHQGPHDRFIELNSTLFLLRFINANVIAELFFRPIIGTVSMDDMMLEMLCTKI
# SF1 mutant ctr: nonselective inhibitor or artifact in SF-1 mutant DAX1 counter-screen; inhibition, % at 6.8 µM; shares compounds with DAX1 inh-2; hit rate 78% among 2,400; HEK293 StAR-luciferase, SF-1 AF2 mutant, luminescence;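 active = inhibition above the mean of all tested compounds plus 3 SD, cut at about 3% in these data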;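 note: 0% = DAX-1 transfected cells with DMSO and 100% = cells without DAX-1 with DMSO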
# * = called active by the depositor; / = no result given. Sampled rows, rich in hits. Any-hit rate of the full collection: about 4.1%.
SMILES,hgDAF-12 ag,DAX1 inh-1,DAX1 inh-2,hcDAF-12 act,ssDAF-12 act,DAX1 conf,SF1 mutant ctr
Cc1ccc(Cn2cc(CN(C3CC3)S(=O)(=O)c3ccccc3Br)nn2)cc1,-1,/,-1,-2,-2,/,/
O=C(Nc1ccc(F)cc1Cl)c1ccc2c(=O)n3c(nc2c1)CCC3,10*,2,8.8*,6.5*,0,8.6*,5.7*
O=C(Nc1cccc(-c2ccc(N3CCOCC3)nn2)c1)c1ccccc1Cl,6,0,5.2*,1,0,5.2*,5.0*
COc1ccc(NC(=O)c2cc3c(C)nn(-c4ccccc4)c3s2)cc1,2,/,-1,-3,-2,/,/
Fc1cccc(F)c1CSc1nc2ccccc2[nH]1,12*,2,5.1*,4,0,16*,7.8*
COc1ccc(Cc2nc3ccc(C(=O)N4CCCC4)cc3o2)cc1,11*,3,8.3*,2,1.1*,9.2*,3.4*
O=C(NNC(=S)Nc1ccccc1Cl)c1ccccc1Cl,10,2,11*,5,0,11*,6.7*
CCN(CC)c1ccc(S(=O)(=O)N2CCOCC2)cc1NC(=O)COC(=O)c1cccnc1SC,1,1,5.3*,0,-1,-1,0
CCN(CC(=O)Nc1ccc2c(c1)OCCO2)C(=O)c1ccc(Cl)cc1Cl,11*,1,6.0*,3,0,7.5*,5.9*
Cn1c(COc2ccccc2)nnc1SCC(=O)Nc1ccc(OCc2ccccc2)cc1,5,/,0,2,-2,/,/
Cc1ccc(CN2CCCCC(NC(=O)Nc3cccc([N+](=O)[O-])c3)C2=O)cc1 (configuration not stated),-1,/,-1,-2,-1,/,/
CCc1ccc(NC(=O)N2CCCCCC2)cc1,4,4,5.2*,4,0,9.8*,7.0*
COC(=O)CCC(=O)OC1(C)C(=O)C=C2C=C(C3CC3)N(CCc3ccccn3)C=C2C1=O (configuration not stated),0,1,0,-1,-1,/,/
O=C(NCC1(N2CCCCC2)CCCCC1)c1ccc(NS(=O)(=O)c2ccccc2)cc1,4,3,8.9*,1,0,9.0*,5.6*
CCCN1CCN(CCCNC(=O)c2ccc3nc(N4CCC(C)CC4)sc3c2)CC1,10,-2,6.0*,5,0,9.2*,4.8*
Cc1ccc(Cc2c(-c3ccc(Cl)cc3)nc3cc(C)ccn23)cc1,7,3,7.2*,4,0,3,0
COc1cccc(C(=O)OCC(=O)NCCc2ccccc2)c1OC,0,-1,0,-1,-1,/,/
CCOc1ccc2nc(N/C(N)=N/C(=S)Nc3ccc(C)c(C)c3)nc(C)c2c1,2,-1,0,-1,-1,/,/
O=C(Nc1ccccc1)n1ccc2ccc(-c3ccc4cc[nH]c4c3)cc21,3,/,-1,1,-2,/,/
CN(C)c1ccc(NC(=O)c2cnsn2)cc1,10,-1,6.3*,3,0,7.4*,2
COCCCNC(=O)C[C@H]1C[C@@]2(C(=O)OC)C(=C[C@H](COCc3ccccc3)O[C@@H]2C)N(Cc2ccccc2)C1=O,2,/,1,0,-1,/,/
CCCC(=O)N1CCCC(c2nc(-c3cccc(OC)c3)no2)C1 (configuration not stated),12*,4.7*,4.6*,4,-1,12*,5.7*
CN=c1sc(C(=O)Nc2cccc(Cl)c2)cc(=O)n1C,3,-2,-1,-1,-1,/,/
COC(=O)C1CCN(C(=O)COC(=O)/C=C/c2ccc(O)c(OC)c2)CC1,-2,0,8.5*,1,0,0,-1
COc1ccc(C(CNC(=O)c2cc3c(s2)CCC(C)C3)N2CCCC2)cc1 (configuration not stated),1,0,5.8*,-1,-1,5.8*,3.0*
SMILES,hgDAF-12 ag,DAX1 inh-1,DAX1 inh-2,hcDAF-12 act,ssDAF-12 act,DAX1 conf,SF1 mutant ctr
Nc1ccn([C@@H]2O[C@H](CNCc3ccc(N4CCNCC4)cc3)[C@@H](O)[C@H]2O)c(=O)n1,8,1,-1,0,-2,/,/
Cc1ccc(CNC(=O)Nc2ccc(Cl)cc2)cc1,3,1,5.2*,1,0,1,0
Cc1ccc(C)c(Cn2nnc(C(=O)Nc3ccc4c(c3)OCCO4)c2N)c1,1,0,4.6*,-1,0,3,3.6*
Cc1cscc1-c1ccc(C(=O)Nc2c(C)cccc2C)o1,-4,/,4.5*,-3,-1,-1,0
N/C(=N\N=C\c1ccc2c(c1)OCO2)c1nonc1N,8,-2,6.2*,5.9*,0,18*,9.6*
O=C(/C=C\c1ccco1)NC(=S)Nc1ccccc1O,8,1,1,2,-1,/,/
COc1ccc(NC(=O)NC2CCCCCCC2)cc1,13*,2,12*,5.8*,0.9*,10*,5.8*
COc1ccc2c(c1)C(CC(C)=O)N(c1ccc(-c3cccnc3)cc1)C(c1ccsc1)=C2 (configuration not stated),-2,/,-1,-1,-1,/,/
CCCC(=O)Nc1ccc2c(c1)C(=O)N(C)[C@H]1CC[C@@H](CC(=O)OC)O[C@@H]1CO2,5,/,1,-3,-1,/,/
Cc1ccccc1CS(=O)(=O)Cc1ccc(C(=O)Nc2cccc(C)c2C)o1,2,/,0,-3,-1,/,/
C#CCN(C(=O)c1cc(COc2ccc(C)c(C)c2)on1)C1CCCCC1,-3,0,0,-1,-1,/,/
CCCCCn1cnc2sc(-c3ccccc3)cc2c1=O,4,0,1,0,-1,/,/
Cc1ccc(S(=O)(=O)Nc2cccc(-c3ccc(N4CCCCCC4)nn3)c2)cc1,6,0,4.9*,1,-1,7.5*,4.2*
O=C(N/N=C/c1ccoc1)c1ccccc1F,4,1,5.3*,2,0,3.7*,3.3*
CCn1c2ccccc2c2cc(C=Nn3c(-c4ccccn4)n[nH]c3=S)ccc21,-3,/,-4,-1,-2,/,/
COc1ccc(CN2CCC(CNC(=O)Nc3ccc(Cl)cc3)CC2)cc1,8,/,1,-2,-1,/,/
CCC(C)NS(=O)(=O)c1ccc2[nH]c(=O)oc2c1 (configuration not stated),-4,/,1,-2,-1,/,/
Nc1ccc(CSc2ccc(Cl)cc2)c(Cl)c1,11*,3,7.3*,3,0,13*,7.6*
O=C1/C(=C/c2cccs2)CCC/C1=C\c1cccs1,12*,4,6.8*,6.2*,0,13*,11*

# Screening data deposited in PubChem BioAssay by The Scripps Research Institute Molecular Screening Center.
